Experimental findings from PubChem BioAssay (NCATS) are described below.

“And” between values parts separate entries of the source, which are not always exact repeats. Equal values may be shown once. Inconclusive results are not listed. The source made the active and inactive calls. Unless noted, the call rests on the fitted dose curve.

Experiment [1] deals with Bile acid receptor (Homo sapiens) (UniProt Q96RI1). The experiment in a line: qHTS assay for small molecule antagonists of farnesoid X receptor signaling (AID 588526). Further: on the % scale 0 is the no-effect control and ±100 the full control effect. A digest of the protocol:
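Antagonist mode: titrated compounds tested against chenodeoxycholic acid stimulation (normalized to 50 uM CDCA and DMSO) in GeneBLAzer HEK293T cells for 16 h. Beta-lactamase read by CCF4 fluorescence; IC50 from Hill fits.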

The target is the same in experiment [2]. The experiment in a line: qHTS assay for small molecule agonists of farnesoid X receptor signaling (AID 588527).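 Further: series mostly up to about 77 µM; 0% = vehicle basal and 100% = reference agonist.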 The settings on record: HEK293T FXR-UAS-bla, beta-lactamase ratio, 16 h; activation: stronger effect = higher value. The method, boiled down:
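Quantitative HTS used FXR-UAS-bla HEK293T cells with 16 h compound incubation at 37 C. EC50 values came from concentration-response curves normalized to chenodeoxycholic acid.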
On the technique in general: In qHTS, concentration-response curves come from the screen itself.

The target of experiment [3] is Glucocorticoid receptor (Homo sapiens) (UniProt P04150). The experiment in a line: qHTS assay for small molecule agonists of glucocorticoid receptor signaling (AID 588532; active means well fitted curve in the direction sought with a large enough effect in the signal ratio, with a control signal flat; the % refers to the signal ratio;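 further: 100% = dexamethasone at 0.1 µM and 0% = DMSO only wells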). The settings on record: HeLa MMTV-bla, beta-lactamase ratio, agonist, 18 h; activation: stronger effect = higher value, percent of dexamethasone control, DMSO zero. A digest of the protocol:
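HeLa GRE-bla reporter cells; 18 h compound exposure at 37 C; 2 h CCF4 loading at room temperature; fluorescence at 460 and 530 nm; EC50 by Hill equation.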

Experiment [4] deals with Peroxisome proliferator-activated receptor delta (Homo sapiens) (UniProt Q03181). The experiment in a line: qHTS assay for small molecule agonists of peroxisome proliferator-activated receptor delta signaling (AID 588534).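 Further: 0% = DMSO basal wells and 100% = positive control agonist at 10 µM.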 A digest of the protocol: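 Fluorescence from CCF4 substrate cleavage by beta-lactamase reporter, read 2 hrs at RT, measured agonist activity. Compounds were tested with 18 hrs exposure at 37 C. Concentration-response data fitted to Hill equation.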

The target of experiment [5] is Thyroid hormone receptor beta (Homo sapiens) (UniProt P10828). The experiment in a line: qHTS assay for small molecule agonists of thyroid hormone receptor beta signaling (AID 588545). A digest of the protocol:
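Cells (2500/well) were seeded, incubated 4 hrs at 37 C, dosed with a compound series, incubated 18 hrs, loaded with CCF4 dye for 2 hrs at RT, then read for fluorescence. Data were scaled between DMSO (0%) and 10 nM T3 (100%).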

Experiment [6] has the same target. The experiment in a line: qHTS assay for small molecule antagonists of thyroid hormone receptor beta signaling (AID 588547; active means well fitted inhibition curve with a large enough effect in the signal ratio, with a control signal flat, not every such curve was filed as active; the % refers to the signal ratio;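 further: cells stimulated with 0.4 nM T3 agonist during compound exposure; series mostly up to about 77 µM; on the % scale 0 is the no-effect control and ±100 the full control effect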). The settings on record: TR-UAS-bla HEK293, beta-lactamase ratio, antagonist mode, 18 h. The method, boiled down: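 TR-UAS-bla GripTite HEK293 cells in 2% charcoal/dextran FBS medium; compounds 0.59 nM to 92 uM with T3 at 0.4nM final, 18 h at 37 C. Beta-lactamase read by CCF4 fluorescence (460/530 nm); Hill fits gave IC50 and efficacy.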

Experiment [7] can be described thus: qHTS assay for small molecule agonists of the antioxidant response element (ARE) signaling pathway (AID 651741; active means well fitted activation curve with a large enough effect in the signal ratio; the % refers to the signal ratio; further: potency means the concentration at half of the fitted maximal effect). The method, boiled down:
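CellSensor ARE-bla HepG2 cells (2,000/well) carrying ARE-driven beta-lactamase, exposed 16 h at 37 C. LiveBLAzer B/G FRET substrate added for 2 h at room temperature; fluorescence intensity read.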

Experiment [8] concerns the target Peroxisome proliferator-activated receptor alpha (Homo sapiens) (UniProt Q07869). The experiment in a line: qHTS assay for small molecule agonists of the peroxisome proliferator-activated receptor alpha (PPARalpha) signaling pathway (AID 651778; active means well fitted curve in the direction sought with a large enough effect; an effect the other way counts as inactive or inconclusive; further: % of control where 0% means no effect). To be noted: PathHunter PPARalpha complementation, chemiluminescence, 6 h; max response: stronger effect = higher value. A digest of the protocol:
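Enzyme-fragment complementation assay in which ligand-bound PPARalpha translocates and forms an active enzyme that generates chemiluminescence. Cells were plated overnight, exposed to compound for 6 hr at 37 C, and then given detection reagent for 60 min at room temperature.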

Experiment [9] is described as follows: qHTS assay for small molecule agonists of the antioxidant response element (ARE) signaling pathway measured by Nrf2-dependant transcriptional activity (AID 720636; active means well fitted curve in the direction sought with a large enough effect in the repeat runs; an effect the other way counts as inactive or inconclusive; further: potency means the concentration at half of the fitted maximal effect;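 on activation: HepG2 cells with an ARE-driven luciferase reporter; % of control where 0% means no effect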). The method, boiled down: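 In HepG2 cells engineered with an Nrf2-responsive luciferase gene, ARE induction was quantified as luminescence after 16 hr compound treatment at 37 C.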
Experiment [10] is described as follows: qHTS assay for small molecule agonists of the antioxidant response element (ARE) signaling pathway measured by Nrf2-dependant transcriptional activity - cell viability counter screen (AID 720653; active means well fitted curve in the direction sought with a large enough effect in the repeat runs; an effect the other way counts as inactive or inconclusive; further: on the % scale 0 is the no-effect control and ±100 the full control effect). The settings on record: ARE-bla HepG2 viability, CellTiter-Glo ATP luminescence, 16 h; max response: stronger effect = lower value. A digest of the protocol:
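ARE-bla HepG2 cells treated with compounds for 16 h at 37C; this counter screen measures viability as intracellular ATP by CellTiter-Glo luminescence after 30 min at room temperature.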

The nature of experiment [11]: qHTS assay for cell viability of HEK293 cells (AID 743288; active means well fitted curve in the direction sought with a large enough effect; an effect the other way counts as inactive or inconclusive; further: on the % scale 0 is the no-effect control and ±100 the full control effect; nearly all actives have a fitted effect of over 50% in size). The settings on record: ATP luminescence (CellTiter-Glo), 18 h; max response: stronger effect = lower value. A digest of the protocol: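 HEK293 parental, 2,000 cells/well; ≥5 h pre-incubation 37 C; pintool compound addition; 18 h, 37 C; CellTiter-Glo 30 min RT; luminescence read.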
The nature of experiment [12]: qHTS assay for cell viability of the p53RE-bla HCT-116 cell line (AID 743292; active means well fitted curve in the direction sought with a large enough effect; an effect the other way counts as inactive or inconclusive; further: on the % scale 0 is the no-effect control and ±100 the full control effect; nearly all actives have a fitted effect of over 55% in size). A digest of the protocol:
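Intracellular ATP of p53RE-bla HCT-116 cells measured by luciferase luminescence following 16 h compound incubation at 37 C; DMSO-only wells served as vehicle controls.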

Experiment [13] addresses Vitamin D3 receptor (Homo sapiens) (UniProt P11473). The experiment in a line: qHTS assay for small molecule antagonists of vitamin D receptor signaling (AID 588541).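 Further: receptor activated by calcitriol during compound treatment; series mostly up to about 77 µM; on the % scale 0 is the no-effect control and ±100 the full control effect.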 A digest of the protocol:
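VDR-UAS-bla HEK293T cells in 2% charcoal-stripped FBS were stimulated with 1-alpha,25-dihydroxyvitamin D3 (3 nM final) plus compound for 16 h at 37 C. The beta-lactamase CCF4 readout was normalized to 50 nM agonist and DMSO, and Hill fits gave IC50.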

For experiment [14] the target is unchanged. In words: qHTS assay for small molecule agonists of vitamin D receptor signaling (AID 588543).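 Further: 0% = DMSO basal and 100% = reference agonist control.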 The method, boiled down: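 Reporter cells (HEK293T, VDR-UAS-bla) were seeded in medium with 2% charcoal-stripped serum and incubated 5 h, then compounds in concentration series were added for 16 h at 37 °C. Stimulation was scaled between DMSO basal and 50 nM 1α,25-dihydroxyvitamin D3.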

Experiment [15] is described as follows: qHTS assay for small molecule antagonists of retinoid X receptor alpha signaling (AID 588546; active means well fitted inhibition curve with a large enough effect in the signal ratio, with a control signal flat, not every such curve was filed as active; the % refers to the signal ratio). The settings on record: HEK293T RXRa-UAS-bla, beta-lactamase ratio, antagonist mode; measured here: W530 green channel, cytotoxicity proxy. A digest of the protocol:
(§1)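 Beta-lactamase reporter inhibition, read as CCF4 fluorescence ratio (ex 405, em 460/530 nm) after 2 h at RT. HEK293T UAS-bla cells, 2500/well, were stimulated with 9-cis-RA at 500 or 100 nM final alongside test compound for 18 h at 37 C.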

Experiment [16] deals with Retinoic acid receptor RXR-alpha (Homo sapiens) (UniProt P19793). The description is as above. To be noted: HEK293T RXRa-UAS-bla, beta-lactamase ratio, antagonist mode. The method, boiled down: as §1
The nature of experiment [17]: qHTS assay for small molecule activators of the p53 signaling pathway (AID 651743; active means well fitted activation curve with a large enough effect in the signal ratio, not every such curve was filed as active; the % refers to the signal ratio; further: series mostly up to about 92 µM; % of control where 0% means no effect). To be noted: HCT-116 p53RE-bla, beta-lactamase FRET ratio, 16 h; activation: stronger effect = higher value. The method, boiled down: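 p53RE-bla HCT-116 cells carrying a beta-lactamase reporter under p53 response elements were exposed to compounds for 16 hours at 37 C. Reporter activity read as fluorescence after 2 hours at room temperature with LiveBLAzer B/G FRET substrate.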

Experiment [18] can be described thus: qHTS assay for small molecule activators of the nuclear factor-kappa B (NF-kB) signaling pathway (AID 651749; active means well fitted activation curve with a large enough effect in the signal ratio; the % refers to the signal ratio; further: series mostly up to about 77 µM; % of control where 0% means no effect). The settings on record: NF-kB-bla ME-180 cells, beta-lactamase FRET ratio, 16 h; activation: stronger effect = higher value. The method, boiled down:
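NF-kB-bla ME-180 cells carrying a beta-lactamase reporter under an NF-kB response element, 2,000 cells/well, exposed to compound for 16 hr at 37C; FRET-based beta-lactamase fluorescence read-out of pathway activation.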

Experiment [19] can be described thus: qHTS assay for environmental chemicals that activate the Aryl hydrocarbon Receptor (AhR) signaling pathway (AID 651777; active means well fitted curve in the direction sought with a large enough effect; an effect the other way counts as inactive or inconclusive; further: % of control where 0% means no effect; nearly all actives have a fitted effect of over 15% in size). To be noted: 1A2-DRE human hepatoma cells, luciferase, 24 h; activation: stronger effect = higher value. The method, boiled down:
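Measured luciferase activity, read 30 min after One-Glo addition at room temperature, from human hepatoma cells bearing a dioxin response element–CYP1A2 promoter reporter and exposed to compound for 24 hr at 37 C.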

The target of experiment [20] is Nuclear receptor subfamily 1 group I member 2 (Rattus norvegicus) (UniProt Q9R1A7). The experiment in a line: qHTS assay for small molecule activators of the rat pregnane X receptor (rPXR) signaling pathway (AID 651751; call rule not given here; further: 0% is about no effect). The settings on record: rPXR reporter cells, luciferase (One-Glo), 24 h.
Nuclear receptor subfamily 1 group I member 2 (Rattus norvegicus), sequence (Q9R1A7 whole entry, looked up): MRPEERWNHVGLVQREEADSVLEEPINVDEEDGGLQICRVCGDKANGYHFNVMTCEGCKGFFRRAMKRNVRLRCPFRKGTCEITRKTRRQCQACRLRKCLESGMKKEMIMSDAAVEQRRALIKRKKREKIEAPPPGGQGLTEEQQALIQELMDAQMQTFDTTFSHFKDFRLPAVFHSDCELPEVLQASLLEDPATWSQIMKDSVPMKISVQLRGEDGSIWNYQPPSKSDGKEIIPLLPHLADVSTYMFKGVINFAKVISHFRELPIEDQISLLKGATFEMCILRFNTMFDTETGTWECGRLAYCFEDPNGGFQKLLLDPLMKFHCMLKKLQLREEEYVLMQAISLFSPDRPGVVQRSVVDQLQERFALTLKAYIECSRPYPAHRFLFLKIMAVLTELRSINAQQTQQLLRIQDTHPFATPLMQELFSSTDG

Peroxisome proliferator-activated receptor alpha (Homo sapiens), sequence (Q07869 whole entry, looked up, the tested form may be a part): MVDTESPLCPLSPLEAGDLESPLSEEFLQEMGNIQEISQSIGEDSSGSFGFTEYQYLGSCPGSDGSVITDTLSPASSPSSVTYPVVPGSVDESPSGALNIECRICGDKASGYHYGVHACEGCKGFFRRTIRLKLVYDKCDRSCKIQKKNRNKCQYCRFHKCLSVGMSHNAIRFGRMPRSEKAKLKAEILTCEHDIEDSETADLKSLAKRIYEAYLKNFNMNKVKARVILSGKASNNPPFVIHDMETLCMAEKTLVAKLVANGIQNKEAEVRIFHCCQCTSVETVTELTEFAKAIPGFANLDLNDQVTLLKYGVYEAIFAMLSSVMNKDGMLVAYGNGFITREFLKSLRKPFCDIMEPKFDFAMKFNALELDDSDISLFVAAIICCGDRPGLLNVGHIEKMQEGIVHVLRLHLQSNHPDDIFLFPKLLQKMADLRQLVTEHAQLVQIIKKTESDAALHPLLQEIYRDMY
Retinoic acid receptor RXR-alpha (Homo sapiens), sequence (P19793 whole entry, looked up): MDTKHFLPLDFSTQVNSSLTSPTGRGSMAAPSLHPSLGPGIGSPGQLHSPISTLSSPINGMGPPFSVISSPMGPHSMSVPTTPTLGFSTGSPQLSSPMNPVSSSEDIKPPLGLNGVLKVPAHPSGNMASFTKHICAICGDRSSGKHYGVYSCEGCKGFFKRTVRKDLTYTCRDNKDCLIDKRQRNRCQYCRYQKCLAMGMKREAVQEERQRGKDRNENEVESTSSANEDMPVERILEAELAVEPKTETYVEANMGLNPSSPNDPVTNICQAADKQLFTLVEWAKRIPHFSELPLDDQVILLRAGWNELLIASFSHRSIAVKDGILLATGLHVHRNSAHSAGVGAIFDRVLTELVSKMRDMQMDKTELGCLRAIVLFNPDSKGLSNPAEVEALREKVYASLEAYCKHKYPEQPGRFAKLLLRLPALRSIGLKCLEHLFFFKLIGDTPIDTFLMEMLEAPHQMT
Glucocorticoid receptor (Homo sapiens), sequence (P04150 whole entry, looked up): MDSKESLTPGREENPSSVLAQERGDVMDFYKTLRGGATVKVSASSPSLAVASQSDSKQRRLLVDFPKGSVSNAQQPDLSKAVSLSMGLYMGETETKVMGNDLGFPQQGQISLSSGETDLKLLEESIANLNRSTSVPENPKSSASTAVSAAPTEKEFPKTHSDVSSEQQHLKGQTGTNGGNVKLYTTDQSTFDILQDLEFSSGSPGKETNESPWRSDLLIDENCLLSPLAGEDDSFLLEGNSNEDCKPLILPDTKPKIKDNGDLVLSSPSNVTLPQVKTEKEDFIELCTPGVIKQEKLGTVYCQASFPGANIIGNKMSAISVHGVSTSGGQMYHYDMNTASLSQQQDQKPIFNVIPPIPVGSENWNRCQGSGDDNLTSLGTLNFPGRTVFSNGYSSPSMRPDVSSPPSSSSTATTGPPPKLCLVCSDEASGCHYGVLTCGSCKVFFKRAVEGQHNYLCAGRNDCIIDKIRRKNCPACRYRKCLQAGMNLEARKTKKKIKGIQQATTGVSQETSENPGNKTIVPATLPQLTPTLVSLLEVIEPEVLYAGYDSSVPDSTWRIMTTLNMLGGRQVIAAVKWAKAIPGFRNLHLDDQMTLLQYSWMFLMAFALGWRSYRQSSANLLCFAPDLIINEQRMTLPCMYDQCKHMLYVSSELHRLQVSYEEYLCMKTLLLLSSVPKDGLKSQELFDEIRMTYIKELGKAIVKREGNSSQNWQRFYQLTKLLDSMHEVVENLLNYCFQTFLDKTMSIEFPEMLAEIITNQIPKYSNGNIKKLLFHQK
Vitamin D3 receptor (Homo sapiens), sequence (P11473 whole entry, looked up): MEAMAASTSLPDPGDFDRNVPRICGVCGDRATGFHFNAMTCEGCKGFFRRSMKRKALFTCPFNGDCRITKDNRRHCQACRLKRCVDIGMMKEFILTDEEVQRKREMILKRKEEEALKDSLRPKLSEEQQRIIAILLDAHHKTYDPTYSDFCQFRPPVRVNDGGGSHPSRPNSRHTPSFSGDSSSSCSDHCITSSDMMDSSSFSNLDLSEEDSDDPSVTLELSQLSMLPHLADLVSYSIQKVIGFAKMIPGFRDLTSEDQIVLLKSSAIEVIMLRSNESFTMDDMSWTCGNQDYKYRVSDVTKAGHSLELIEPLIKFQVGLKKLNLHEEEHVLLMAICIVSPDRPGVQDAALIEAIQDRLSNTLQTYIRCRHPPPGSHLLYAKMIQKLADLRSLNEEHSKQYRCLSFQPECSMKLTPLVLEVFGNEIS
Bile acid receptor (Homo sapiens), sequence (Q96RI1 whole entry, looked up): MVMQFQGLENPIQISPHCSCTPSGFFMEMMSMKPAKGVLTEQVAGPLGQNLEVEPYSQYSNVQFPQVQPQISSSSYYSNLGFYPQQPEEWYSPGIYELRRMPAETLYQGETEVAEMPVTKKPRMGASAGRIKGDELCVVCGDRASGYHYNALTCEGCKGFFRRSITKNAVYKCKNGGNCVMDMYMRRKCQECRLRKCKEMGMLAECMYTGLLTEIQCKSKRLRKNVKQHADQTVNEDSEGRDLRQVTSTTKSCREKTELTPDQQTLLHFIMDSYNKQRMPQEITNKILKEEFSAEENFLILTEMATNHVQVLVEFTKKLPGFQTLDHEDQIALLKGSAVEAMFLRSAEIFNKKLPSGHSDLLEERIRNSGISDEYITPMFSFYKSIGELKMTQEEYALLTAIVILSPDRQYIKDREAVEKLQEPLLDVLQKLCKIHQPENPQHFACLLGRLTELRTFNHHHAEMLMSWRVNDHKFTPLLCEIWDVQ
Peroxisome proliferator-activated receptor delta (Homo sapiens), sequence (Q03181 whole entry, looked up): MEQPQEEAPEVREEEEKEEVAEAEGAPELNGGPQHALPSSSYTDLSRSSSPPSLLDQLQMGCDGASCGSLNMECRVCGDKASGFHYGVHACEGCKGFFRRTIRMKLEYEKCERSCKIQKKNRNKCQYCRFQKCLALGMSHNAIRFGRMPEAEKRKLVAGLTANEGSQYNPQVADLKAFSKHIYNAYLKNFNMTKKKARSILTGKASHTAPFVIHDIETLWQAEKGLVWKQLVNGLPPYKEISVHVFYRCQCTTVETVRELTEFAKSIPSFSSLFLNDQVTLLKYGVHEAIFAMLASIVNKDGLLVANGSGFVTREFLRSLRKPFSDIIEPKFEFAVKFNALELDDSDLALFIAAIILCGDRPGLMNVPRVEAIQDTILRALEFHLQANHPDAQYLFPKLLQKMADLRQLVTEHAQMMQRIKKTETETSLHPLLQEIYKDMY
Thyroid hormone receptor beta (Homo sapiens), sequence (P10828 whole entry, looked up): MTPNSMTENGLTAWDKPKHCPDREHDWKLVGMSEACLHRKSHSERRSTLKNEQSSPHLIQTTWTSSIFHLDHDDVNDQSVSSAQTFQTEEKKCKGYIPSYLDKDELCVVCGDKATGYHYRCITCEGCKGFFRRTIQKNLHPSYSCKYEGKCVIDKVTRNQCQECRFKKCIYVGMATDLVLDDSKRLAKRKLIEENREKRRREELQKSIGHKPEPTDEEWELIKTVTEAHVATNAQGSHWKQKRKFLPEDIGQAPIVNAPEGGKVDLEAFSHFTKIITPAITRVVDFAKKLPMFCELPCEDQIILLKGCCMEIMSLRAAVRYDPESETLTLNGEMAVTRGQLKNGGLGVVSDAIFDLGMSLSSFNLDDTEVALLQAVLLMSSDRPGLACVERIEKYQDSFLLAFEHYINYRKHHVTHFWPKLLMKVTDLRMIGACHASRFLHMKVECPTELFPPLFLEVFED

`CCCN(CCOc1c(Cl)cc(Cl)cc1Cl)C(=O)n1ccnc1`: the Potency result in [1], in experiment [5], in experiment [9] and in [12] was “inactive” in each case. Further, the activation was 4.58% (inactive) in [2]; 3.18% (inactive) and 2.99% (inactive) in [3]. Further, in experiment [4], the call was inactive. The activity change % (negative = inhibition) in [6] was 22.9% (inactive). The Potency in experiment [7] was 30.6 µM (active) and 48.6 µM (active). For the same molecule, the max response was -1.45% (inactive) and -1.52% (inactive) in experiment [8]; -20.2% (inactive) and 3.11% (inactive) in experiment [10]; -28.6% (inactive) and -28.7% (inactive) in [11].
Regarding `CCN(CC)C(=O)SCc1ccc(Cl)cc1`, the Potency result in experiment [1], in experiment [13], in experiment [5] and in experiment [12] was “inactive” throughout. Also, the activation in experiment [2] is 5.41% (inactive); in [17], 1.13% (inactive); in experiment [18] it was -0.511% (inactive); in experiment [19], 2.07% (inactive). Also, in experiment [14], the result was inactive. Further, the max response in experiment [15] was -13.2%; in experiment [16], -31.3% (inactive); in experiment [8], -1.35% (inactive); in experiment [10] it was -5.19% (inactive); in experiment [11], -14.7% (inactive); in [20] it was 1.53% (inactive). In addition, the activity change % (negative = inhibition) in experiment [6] is 12% (inactive).
On to `CCOP(=O)(OCC)Oc1cc(C)nc(C(C)C)n1`, for which the Potency result in experiment [1] and in experiment [5] was “inactive” each time. Also, the activation is -3.07% (inactive) in experiment [2], 20.3% (inactive) in experiment [3], -7.84% (inactive) in [17] and -0.423% (inactive) in [19]. The molecule was classed as inactive in experiment [4]. For the same molecule, the max response in experiment [15] is 13.6%; in experiment [16], 18.7% (inactive); in experiment [8], -1.71% (inactive); in [10], 16.1% (inactive); in experiment [11], 7.77% (inactive); in experiment [20], -12.9% (inactive).
On to `CCCOCC(=Nc1ccc(Cl)cc1C(F)(F)F)n1ccnc1`, for which the Potency result in [1], in experiment [13], in experiment [5] and in [12] was “inactive” each time. Further, the activation in experiment [2] was -0.0346% (inactive); in experiment [17], -5.04% (inactive); in [18] it was -1.47% (inactive); in [19], 14% (inactive). Also, the result in experiment [4] and in [14] was inactive. The Potency in [7] was 19.3 µM (active); in [9], 61.1 µM (active). The figures for the max response in experiment [8], in [10] and in experiment [11] were 9.44% (inactive), -4.06% (inactive) and -21.5% (inactive), respectively.
Take `O=[N+]([O-])c1ccc(Nc2ccccc2)cc1`: the Potency result in experiment [1], in experiment [5] and in [12] was “inactive” in each case. In addition, the activation is 0.7% (inactive) in experiment [2]; -0.43% (inactive) in experiment [3]; -0.549% (inactive) in experiment [17]; 0.166% (inactive) in [18]; 5.27% (inactive) in [19]. Besides, the call in experiment [14] was inactive. Also, the max response was -4.45% in experiment [15]; -16.2% (inactive) in [16]; -1.55% (inactive) in experiment [8]; -13.2% (inactive) in experiment [10]; 1.82% (inactive) in experiment [11]. In addition, in experiment [6], the activity change % (negative = inhibition) is -15.7% (inactive). The Potency in experiment [7] was 48.6 µM (active).
